# KB-3-1 tox: qHTS assay for MDR1-selective chemotherapeutics: Primary screen using the parental adenocarcinoma cell KB-3-1. KB-3-1 viability, CellTiter-Glo ATP luminescence, 72 h. 400,000 tested, 1.4% active. Potency, µM (doses to about 46.1 µM), actives largely listed as cytotoxic. AID 1347075, 2019; note: nearly all actives have a fitted effect of over 60% in size
#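 Cytotoxicity in the drug-sensitive parental line KB-3-1 was scored as loss of CellTiter-Glo luminescence following 72 h incubation with compound. Values come from curve fitting of normalized concentration-response data.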
# ATXN2 expr inh: Primary qHTS for Inhibitors of ATXN expression; 360,000 tested, 0.72% active; Potency, µM (highest dose often 57 µM), usual class: inhibitors; HEK-293 ATXN2-luciferase reporter, luminescence, 24 h; note: nearly all actives have a fitted effect of over 55% in size
#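 qHTS (up to 57 uM final) was run with 24 h compound exposure of reporter cells at 37 °C. Each well was multiplexed: SteadyGlo luminescence measured ATXN2-luciferase expression after a fluorogenic Gly-Phe-AFC viability readout (25 uM final).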
# KB-V1 MDR tox: qHTS assay for MDR1-selective chemotherapeutics: Primary screen using the drug-selected MDR subline cells KB-V1; KB-V1 MDR cells viability, CellTiter-Glo, 72 h; Potency, µM (doses to about 46.1 µM), hits mostly cytotoxic; 400,000 tested, 3.4% active; note: nearly all actives have a fitted effect of over 60% in size
#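 In this primary screen, KB-V1 cells overexpressing P-gp are incubated with library compounds (lowest to highest concentration) for 72 h at 37 degrees C before a luminescent ATP viability read.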
# ATXN viability: Viability Counterscreen for Primary qHTS for Inhibitors of ATXN expression; 400,000 tested, 0.49% active; S2 cells (HEK-293 line with an ATXN2-luciferase reporter) viability, CellTiter-Fluor protease fluorescence, 24 h; AID 651635, 2014; Potency, µM (top dose mostly 56.7 µM), actives largely listed as cytotoxic; note: nearly all actives have a fitted effect of over 40% in size
# HT1080 IDH1KD tx: qHTS for induction of synthetic lethality in tumor cells producing 2HG: qHTS for the HT-1080-IDH1KD cell line | HT-1080 IDH1 knockdown viability, ATP luminescence, 48 h | Potency, µM (highest dose often 46.1 µM), hits mostly cytotoxic | 360,000 tested, 2% active | AID 686971, 2013
#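 IDH1KD HT-1080 cells, 750/well, RPMI + 5% FBS; compound pinned after 2 h settling; 48 h, 37 °C; CellTiter-Glo luminescence; % activity normalised to DMSO and no-cell wells; curves fitted, classed by r2 and efficacy.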
# HT1080NT lethal: qHTS for induction of synthetic lethality in tumor cells producing 2HG: qHTS for the HT-1080-NT fibrosarcoma cell line; 360,000 tested, 1.6% active; HT-1080-NT fibrosarcoma viability, CellTiter-Glo ATP luminescence, 48 h; Potency, µM (highest dose often 46.1 µM), actives largely listed as cytotoxic;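 note: NT is the 2HG producing partner of a matched IDH1 knockdown line; nearly all actives have a fitted effect of over 55% in size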
#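 HT-1080-NT; 750 cells/well; 5% FBS RPMI; 48 h compound, 37 degrees C; CellTiter-Glo luminescence; curve fitting and curve-class assignment.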
# A number is an active result; 0 = inactive; ? = inconclusive; - = no result given; [ ] = dose if it differs, or a comment. Rows were chosen to be rich in hits. Some 6.2% of all compounds tested hit in one or more screens of this group. Calls come from the whole dose curve; as a rule, active = well fitted curve in the direction sought with a large enough effect; inconclusive = small, poorly fitted or top-dose-only effect, or another doubt; inactive = no such curve, though single readings can be large; an effect the other way counts as inactive or inconclusive.
SMILES,KB-3-1 tox,ATXN2 expr inh,KB-V1 MDR tox,ATXN viability,HT1080 IDH1KD tx,HT1080NT lethal
COc1cccc(NC(=O)Nc2ccncc2)c1,0,0,0,0,0,0
CCOC(=O)N1CCC(NC(=O)c2ccc3c(c2)N(Cc2ccc(Cl)cc2)C(=O)c2ccccc2S3=O)CC1 (stereo not given),?,0,0,0,-,-
CCOC(=O)c1cc2c(=O)n3cccc(C)c3nc2n(CCCOC)c1=NC(=O)c1cccnc1,0,0,12µM,0,0,0
O=C(NNC1=C(C(=O)C(F)(F)F)CCC1)c1cccc(Cl)c1,?,?,?,?,23µM,?
CCOCC(=O)NC1CCc2cc(OC(=O)COCC)c(OC)c(OC)c2-c2ccc(SC)c(=O)cc21 (stereo not given),0.0092µM,0,16.4µM,?,0.146µM,0.0731µM
COc1ccc(CNC(=O)c2cccc(NC(=O)c3ccccc3)c2)cc1,0,0,0,0,0,0
CCn1cc(CN2CCOc3ccc(C(O)C4CCCCC4)cc3C2)c(C)n1 (stereo not given),-,-,-,0,-,-
CC1CCc2cc(F)ccc2N1C(=O)CSc1nnc2c(n1)[nH]c1ccccc12 (stereo not given),0,0,16.4µM,0,?,0
O=C(NCCN1CCC(n2c(=O)[nH]c3ccccc32)CC1)c1ccc(Cl)cc1,0,0,0,0,0,?
CCCCCCCCCCCCCCCC[n+]1ccc(/C=C/c2c[nH]c3ccccc23)cc1,11.6µM,-,?,-,-,-
Cc1cc(Cl)cc(Br)c1OCCCN1C(=O)NC(C)(C)C1=O,?,0,18µM,0,0,0
Cc1ccc(C(=O)NCC(c2cccs2)S(=O)(=O)c2cccs2)cc1 (stereo not given),21µM,?,?,20µM,-,-
CCc1ccc(C(=O)CC2(O)C(=O)N(CCc3ccccc3)c3ccc(Cl)cc32)cc1 (stereo not given),0,?,0,?,-,-
CN(C)c1ccc(C(=O)/C=C/c2cccnc2)cc1,18µM,0,?,0,?,?
COc1ccc(CN2CCC3(CCC(CNC(=O)c4ccco4)O3)CC2)c(OC)c1C (stereo not given),-,-,-,0,-,-
O=C(COC(=O)c1ccccc1)Nc1cccc(S(=O)(=O)NC2=NCCCCC2)c1,0,0,0,0,0,?
COCCN1Cc2cccc(C(=O)Nc3ccc(-c4nc5ccccc5[nH]4)cc3)c2C1=O,0,0,0,0,0,0
NC(=NCCc1ccccc1)NS(=O)(=O)c1ccc2ccccc2c1,0,0,0,0,0,0
CCCCNc1ncnc2c1cnn2-c1ccc(Cl)cc1,1.6µM,0,?,?,9.2µM,12µM
N#C/C(=C/c1ccc(N2CCCCC2)o1)C(=O)Nc1ccc(Cl)cc1,0,0,0,0,0,0
Cn1cccc1/C=C1\SC(=Nc2ccc(O)cc2)NC1=O,0.291µM,-,0,?,0.731µM,0.517µM
COc1ccc(NC(=O)CSc2nc3ccccc3n2CC(=O)N2CCCC(C)C2)cc1 (stereo not given),0,0,0,?,-,-
C(=NN1CCCCCC1)c1ccc2ccccc2n1,?,?,0,0,?,6.51µM
COc1ccc(-c2cc(C)no2)cc1S(=O)(=O)NCc1cccc(C)c1,?,0,?,0,?,18µM
COc1ccc(C2=Nn3c(nnc3-c3ccccn3)SC2)cc1,?,0,14.6µM,?,0,0
SMILES,KB-3-1 tox,ATXN2 expr inh,KB-V1 MDR tox,ATXN viability,HT1080 IDH1KD tx,HT1080NT lethal
Cn1c(/C(C#N)=C(\O)c2cccc(F)c2)nc2ccccc21,0,0,0,0,?,?
CCOC(=O)Nc1ccc2c(c1)C(=NNC(N)=S)c1ccccc1-2,?,?,23.1µM,-,?,?
CC(C)CCn1cnc2c(sc3nc4c(cc32)CSC(C)(C)C4)c1=O,0,0,?,0,0,0
COc1cc(/C=C2/CCC/C(=C\c3cc(O)c(OC)c(Cl)c3)C2=O)cc(Cl)c1O,?,?,8.2µM,-,20.6µM,?
COCC(=O)Nc1cc(OC)cc(OC)c1,0,0,0,0,0,0
CC1(C(=O)Nc2ccc3c(c2)OCCO3)CCN1C(=O)Cc1ccc(-c2ccccc2)cc1 (stereo not given),?,0,18µM,0,?,?
COc1cc(/C=C2\CC(C(C)(C)C)C/C(=C\c3cc(OC)c(OC)c(OC)c3)C2=O)cc(OC)c1OC (stereo not given),8.2µM,?,0,?,5.8µM,12µM
COc1cccc(/C=c2/[nH]c(=O)/c(=C\c3cccc(OC)c3OC)[nH]c2=O)c1OC,0,-,0,-,-,-
CCCCCCCCCC[n+]1ccc(/C=C/c2c[nH]c3ccccc23)cc1,5.17µM,-,?,-,-,-
CC12CC3CC(C)(C1)CC(C(=O)NC(=S)N1CCOCC1)(C3)C2,0,0,0,0,0,11µM
Cc1cc(NC(=O)CSc2nc3c([nH]c4ccccc43)c(=O)n2-c2cccc(Cl)c2)no1,0,0,0,0,-,-
CCOC(=O)c1sc(NC(=O)Nc2ccccc2)cc1C,?,0,?,?,?,?
CCCOc1cccc(C(=O)Nc2ccc(-c3nc4ccccc4o3)cc2)c1,0,0,0,?,-,-
C(=C\c1ccccc1)/CN1CCN(C(c2nnnn2C2CCCC2)C2CC2)CC1 (stereo not given),0,0,0,?,0,0
O=C(c1ccco1)N1CCN(C(=O)N2c3ccccc3Sc3ccccc32)CC1,0.517µM,0,0.651µM,?,?,?
CC[C@H](C)[C@@H]1NC(=O)[C@H]([C@@H](C)CC)NC(=O)[C@@H](CC(C)C)NC(=O)[C@H](Cc2ccccc2)NC(=O)[C@H](Cc2ccccc2)NC(=O)[C@@H]2CCCN2C(=O)[C@@H]2CCCN2C(=O)[C@H](C(C)C)NC(=O)[C@H](CC(C)C)NC1=O,?,?,0,28µM,?,?
CC(=O)Nc1cc(O)c2nonc2c1O,2.59µM,-,?,-,-,-
O=C(CCc1ccc(S(=O)(=O)N2CCOCC2)cc1)Nc1nc(COc2ccccc2)cs1,5.2µM,?,2.9µM,0,?,?
O=C1NC(=Nc2ccccc2)S/C1=C\c1cccs1,0,0,0,0,0,0
COc1ccccc1CNC(=O)c1cc(-c2ccncc2)nc2c(Cl)cccc12,0,0,0,0,0,0
CCOC(=O)[C@H]1O[C@@H]1C(=O)N[C@@H](CC(C)C)C(=O)NCCC(C)C,0,0,0,3.2µM,0,0
